Each structure is given as a SMILES string. Compounds without any hit were thinned out: in the full panel of roughly 83,000, 20% have a hit.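 Values shown are percent growth following 48 h exposure of cells in 96-well plates to a single concentration of compound; below 10 was considered active.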 Values without a mark were called inactive. Calls of active or inactive are those of the source.

Holding throughout (assay): NCI-60 one-dose screen, 48 h (100 = growth as untreated, 0 = no growth, -100 = all killed)
Holding throughout (settings): 10 µM unless noted

In assay [1] the test system is OVCAR-8 ovarian.
The subject of assay [2] is OVCAR-5 ovarian.
For assay [3], the system named is OVCAR-4 ovarian.
For assay [4], the system named is SK-OV-3 ovarian.
Assay [5] deals with OVCAR-3 ovarian.
Assay [6] has as its system HS 578T breast.
Assay [7] relates to NCI/ADR-RES ovarian.
Assay [8] has as its system T-47D breast.
Assay [9] deals with BT-549 breast.
Assay [10] relates to MDA-MB-435 melanoma.
In assay [11] the test system is SW-620 colon.
The subject of assay [12] is MCF7 breast.
Assay [13] deals with HCT-116 colon.
In assay [14] the test system is HCC-2998 colon.
Assay [15] concerns KM12 colon.

As to `CN(C)CCCN1c2nc3ccccc3cc2Sc2cc3ccccc3nc21`, the growth in assay [1] is -67% (active); in [2], -58.5% (active); in [3], 18.9%; in assay [4], -35.3% (active); in assay [5], -81.4% (active); in assay [6], 2.82% (active). Also, the growth in assay [7] is -23.1% (active); in assay [8] it was -71.9% (active); in assay [9], -100% (active); in [10], -67% (active); in [11] it was -93.5% (active); in assay [12], -97.9% (active). Besides, the growth was -62.8% (active) in [13], -71.3% (active) in [14] and -72.4% (active) in assay [15].

As to `CCc1ccc(CCN2C(=O)c3ccccc3C2=O)nc1`, the growth in [1] was 102%; in [2] it was 129%; in assay [3], 101%; in assay [4], 98.1%; in [6], 119%; in assay [7], 128%. The growth in assay [8] was 94.8%; in [9], 116%; in [10], 98.9%; in assay [11], 107%; in assay [12], 89.5%; in assay [14], 112%. Moreover, in [15], the growth is 103%.

With `c1cnc2ccc3ncccc3c2c1`, the growth was 95.4% in assay [1]; 164% in assay [2]; 110% in [3]; 106% in [4]; 103% in assay [5]; 109% in assay [6]. Further, the growth in [7] is 128%; in assay [8], 116%; in assay [9], 108%; in assay [10], 129%; in assay [11], 100%; in [12], 92%. Also, the growth in assay [13] was 95.7%; in assay [14], 124%; in assay [15], 110%.

The values are drawn from PubChem BioAssay (NCI).
